We go through 58 molecules from PubChem BioAssay (Tox21).

“And” between values parts separate entries of the source, which are not always exact repeats. Identical values can stand only once. Inconclusive results are not listed. A call without a number means that no potency is given here. The source made the active and inactive calls. The call rests on the fitted dose curve; in most records, active means well fitted cell-killing curve with a large enough effect in the repeat runs; inconclusive means weak or mixed curves, or effect the other way; inactive means flat fitted curve, though single readings scatter.

The experiment is described as follows: cAMP Responsive Elements (CRE) small molecule antagonists, cell-based qHTS assay: qHTS cell viability counter screen (AID 2060913). Further: nearly all actives have a fitted effect of over 40% in size. Summed up:
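CRE-bla HEK293T cells (2,000/well, 18 h) given compound plus NKH477 0.25 uM final for 3 h at 37C; viability counter-screen by CellTiter-Glo luminescence in same wells after 30 min.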
(In general: In qHTS, concentration-response curves come from the screen itself.)
Potency means the concentration at half of the fitted maximal effect.

For the molecule `CC(CC(=O)O)CC(C)(C)C` (stereo not drawn), the Potency result is “inactive”.

As for `CC[N+](CC)(CC)CCOc1ccc(/C=C/c2ccccc2)cc1`, the Potency entry is “inactive”. On to `CC(=O)Oc1cccc(O)c1`, for which the Potency result is “inactive”. For `CCCNC(C)(C)COC(=O)c1ccccc1`, the Potency entry is “inactive”. With `OCCOCCOCCOCCO`, the Potency entry was “inactive”.

`CN(C)CCCOc1nn(Cc2ccccc2)c2ccccc12`: the Potency entry is “inactive”. With `CCOc1cc(N)c(Cl)cc1C(=O)NCC1CN(Cc2ccc(F)cc2)CCO1` (stereo not drawn) the entry was “inactive”; with `CCCCC(=O)N(C)C`, “inactive”; with `O=C(O)[C@H](O)c1ccccc1`, “inactive”. On to `COc1cccc2c1C(=O)c1c(O)c3c(c(O)c1C2=O)C[C@@](O)(C(=O)CO)C[C@@H]3O[C@H]1C[C@H](N)[C@H](O[C@@H]2CCCCO2)[C@H](C)O1`, for which the Potency result was “inactive”.

With `CC/C=C\CCCCCCCCCCOC(C)=O`, the Potency result was “inactive”. With `CN(C)c1ccc(SC#N)cc1`, the Potency result was “inactive”.

Turning to `CCCCCCCCCCCCCCCCCCO`, the Potency entry was “inactive”. In the case of `C=CC(=O)NC(C)(C)CS(=O)(=O)O`, the Potency result was “inactive”. As for `CC[C@H]1OC(=O)[C@H](C)[C@@H](O[C@H]2C[C@@](C)(OC)[C@@H](O)[C@H](C)O2)[C@H](C)[C@@H](O[C@@H]2O[C@H](C)C[C@H](N(C)C)[C@H]2O)[C@](C)(O)C[C@@H](C)/C(=N\OCOCCOC)[C@H](C)[C@@H](O)[C@]1(C)O`, the Potency result was “inactive”. Take `Fc1ccc([C@@H]2CCNC[C@H]2COc2ccc3c(c2)OCO3)cc1`: the Potency entry is “inactive”. As for `O=C(Nc1ccc(Cl)cc1)Nc1ccc(Cl)c(Cl)c1`, the Potency entry was “inactive”. On to `O=C(C1CCCCC1)N1CC(=O)N2CCCc3ccccc3C2C1` (stereo not drawn), for which the Potency result was “inactive”.

Turning to `CN(C)C(=O)C1(N2CCCCC2)CCN(CC[C@@]2(c3ccc(Cl)c(Cl)c3)CN(C(=O)c3ccccc3)CCO2)CC1`, the Potency is 64.1 µM (active). With `OC(CCN1CCCCC1)(c1ccccc1)c1ccccc1` the entry was “inactive”; with `O=C(O)c1cccnc1Nc1cccc(C(F)(F)F)c1`, “inactive”. Take `C=CC(C)(O)CC/C=C(\C)CCC=C(C)C` (stereo not drawn): the Potency result was “inactive”. As to `CCc1cccc(O)c1`, the Potency result was “inactive”. Take `N#C[C@@H]1CC(F)(F)CN1C(=O)CNC1CC2CCC(C1)N2c1ncccn1` (stereo partly drawn): the Potency result was “inactive”. Then `CCCCC/C(C=O)=C\c1ccccc1`, with “inactive”; and `CCCCC(CC)COCCCN` (stereo not drawn), with “inactive”; and `CC(C)OC(=O)C(C)(C)Oc1ccc(C(=O)c2ccc(Cl)cc2)cc1`, with “inactive”. Turning to `Cc1oc(=O)oc1CN1CCN(c2cc3c(cc2F)c(=O)c(C(=O)O)c2n3C(C)S2)CC1` (stereo not drawn), the Potency result is “inactive”. For the molecule `C[Si]1(C)N[Si](C)(C)N[Si](C)(C)N1`, the Potency entry was “inactive”. Then `Nc1ccc(N)c2ccccc12`, with “inactive”; and `CC(=O)OC1CCC(C(C)(C)C)CC1` (stereo not drawn), with “inactive”; and `C=Cc1ccc(C(C)(C)C)cc1`, with “inactive”. Consider `CCCCC(CC)COCCO` (stereo not drawn), for which the Potency result is “inactive”. With `C=CC(=O)OCC(Br)CBr` (stereo not drawn), the Potency result is “inactive”. For `c1cc(OCC2CO2)cc(OCC2CO2)c1` (stereo not drawn), the Potency entry is “inactive”. For the molecule `NS(=O)(=O)c1ccc(N2CCCCS2(=O)=O)cc1`, the Potency entry was “inactive”. On to `CN(C)c1ccc(C(=C2C=CC(=[N+](C)C)C=C2)c2ccccc2)cc1`, for which the Potency is 15.4 µM (active) and 11.9 µM (active) and 10.6 µM (active). As for `CCc1cc(Cl)c(OC)c(C(=O)NC[C@@H]2CCCN2CC)c1O`, the Potency result is “inactive”. For the molecule `CCCC(O)C(CC)CO` (stereo not drawn), the Potency result is “inactive”. `C=Cc1ccc(C=C)cc1`: the Potency entry is “inactive”.

Consider `c1ccc2[nH]cnc2c1`, for which the Potency result is “inactive”. For `Cc1ccc(N/N=c2\c(=O)cc/c(=N\Nc3ccc(S(=O)(=O)O)cc3)c2=O)c(C)c1`, the Potency entry is “inactive”. As for `CC(C)OC=O`, the Potency result is “inactive”.

`Clc1ccc(C(Cn2ccnc2)OCc2ccc(Sc3ccccc3)cc2)c(Cl)c1` (stereo not drawn): the Potency entry is “inactive”.

For the molecule `Cc1cccc(Cl)c1`, the Potency entry was “inactive”. With `Cc1ccc(=O)n(-c2ccccc2)c1` the entry was “inactive”; with `CCCCOCCOCCOCc1cc2c(cc1CCC)OCO2`, “inactive”; with `CN(C)CCCNCCCN`, “inactive”. Take `COc1cc2c(cc1OC)-c1cc(=Nc3c(C)cc(C)cc3C)n(C)c(=O)n1CC2`: the Potency result is “inactive”.

Turning to `CC(=O)Nc1nnc(S(N)(=O)=O)s1`, the Potency entry was “inactive”. With `Cc1ccc(S(=O)(=O)C(I)I)cc1` the figure was 61.1 µM (active); with `CC(CC1c2ccccc2CCc2ccccc21)CN(C)C` (stereo not drawn), “inactive”; with `COc1cc(N)c(Cl)cc1C(=O)NC1CCN(CCCOc2ccc(F)cc2)CC1OC` (stereo not drawn), “inactive”. On to `COc1nc(C)nc(N)n1`, for which the Potency entry was “inactive”. For `OCC(CO)(CO)COCC(CO)(CO)CO`, the Potency entry was “inactive”. `O=C1c2c(O)ccc([N+](=O)[O-])c2C(=O)c2c([N+](=O)[O-])ccc(O)c21`: the Potency is 27.1 µM (active). With `CN(CCOc1ccc(CC2SC(=O)NC2=O)cc1)c1ccccn1` (stereo not drawn), the Potency entry was “inactive”. For the molecule `c1cc(CCCc2ccncc2)ccn1`, the Potency entry is “inactive”.
